The results in this text go back to PubChem BioAssay (Tox21).

Each structure is given as a SMILES string. Results filed as inconclusive are left out. The source made the active and inactive calls. Unless noted, the call rests on the fitted dose curve; in most records, active means well fitted curve in the direction sought with a large enough effect in the repeat runs; inconclusive means weak or mixed curves; inactive means no such curve, though single readings can be large; an effect the other way counts as inactive or inconclusive.

The nature of experiment [1]: qHTS assay to identify small molecule agonists of the vitamin D receptor (VDR) signaling pathway - cell viability counter screen (AID 743224). Further: nearly all actives have a fitted effect of over 50% in size. Further: potency means the concentration at half of the fitted maximal effect. Summed up:
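Luminescence from CellTiter-Glo, read after 30 min at room temperature, reports viability of VDR-bla cells treated with compounds for 16 h at 37C in the wells used for the beta-lactamase FRET read.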

A short description of experiment [2]: qHTS assay to identify small molecule agonists of the NFkB signaling pathway (AID 1159509; active means well fitted curve in the direction sought with a large enough effect in the signal ratio in the repeat runs, not every such curve was filed as active; the % refers to the signal ratio; further: series mostly up to about 61 µM). Summed up:
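After overnight attachment, reporter cells received test compounds, DMSO or positive controls and were incubated 5 hr at 37 C. FRET substrate was then added for 1.5 hr at room temperature before dual-emission fluorescence reading.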
In general terms: Quantitative high-throughput screening tests each substance at several concentrations.

Experiment [3] in a line: qHTS assay to identify small molecule agonists of the NFkB signaling pathway - cell viability counter screen (AID 1159515; calls by dose curve; further: series mostly up to about 61 µM; nearly all actives have a fitted effect of over 55% in size). Summed up:
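Luminescence from CellTiter-Glo (30 min, room temperature) gives viability, measured in the same wells as the beta-lactamase reporter read. Cells were NFkB-bla ME-180, 2,000 per well, treated 5 hr with compounds.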

A short description of experiment [4]: qHTS assay to identify small molecule agonists of the endoplasmic reticulum stress response signaling pathway (AID 1159516; active means well fitted activation curve with a large enough effect in the signal ratio in the repeat runs, not every such curve was filed as active; the % refers to the signal ratio). Summed up:
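Read-out is beta-lactamase cleavage of a FRET substrate (405 nm excitation; 460 and 530 nm emissions) in ESRE-bla HeLa cells after a 5 hr compound exposure at 37 C. Substrate incubation ran 2 hr at room temperature.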

A short description of experiment [5]: qHTS assay to identify small molecule agonists of the endoplasmic reticulum stress response signaling pathway - cell viability counter screen (AID 1159517; calls by dose curve;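 further: HeLa cells carrying an ER stress response element beta-lactamase reporter; series mostly up to about 61 µM; nearly all actives have a fitted effect of over 50% in size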). Summed up:
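Luminescence readout: CellTiter-Glo, 30 min RT, same wells as the ESRE-bla reporter read. HeLa ESRE-bla, 1,500 cells/well, o/n 37 C; cpd 5 hr 37 C/5% CO2.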

Experiment [6] in a line: qHTS assay to identify small molecule agonists of the AP-1 signaling pathway - cell viability counter screen (AID 1159525; calls by dose curve; further: nearly all actives have a fitted effect of over 55% in size). Summed up:
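ME-180 AP-1-bla, 2500 cells/well, Opti-MEM + 0.5% dialyzed FBS; overnight 37 °C; cpd 15-pt titration, 5 h 37 °C; CellTiter-Glo 30 min RT; luminescence read; normalised to TOAB and DMSO controls.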

A short description of experiment [7]: qHTS assay to identify small molecule agonists of the AP-1 signaling pathway (AID 1159526; calls by dose curve).
Experiment [8] can be described thus: qHTS assay to identify small molecule agonists of the RXR signaling pathway - cell viability counter screen (AID 1159529). Further: nearly all actives have a fitted effect of over 50% in size. Further: potency means the concentration at half of the fitted maximal effect. In short, it runs like this:
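Same-well viability check after the LiveBLAzer FRET read: CellTiter-Glo added, luminescence measured after 30 min at room temperature. Reporter HEK 293T cells had been treated with compounds for 16 hr following a 5 hr preincubation.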

A short description of experiment [9]: qHTS assay to identify small molecule antagonists of the retinoid acid receptor (RAR) signaling pathway - cell viability counter screen (AID 1159551). Further: nearly all actives have a fitted effect of over 35% in size. In short, it runs like this: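 Luminescent ATP quantitation (CellTiter-Glo) gave cell viability in C3RL4 cells exposed to test chemicals for 6 h at 37 C alongside 1 uM final retinol.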
Experiment [10] in a line: qHTS assay to identify small molecule antagonists of the retinoic acid receptor (RAR) signaling pathway (AID 1159552; further: nearly all actives have a fitted effect of over 50% in size). In short, it runs like this:
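Readout: luciferase luminescence, 30 min post-reagent at RT. Setup: C3RL4 RARE reporter cells, compounds plus retinol 1 uM final, 6 hr incubation at 37 C and 5% CO2.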

A short description of experiment [11]: qHTS assay to identify small molecule agonists of the retinoic acid receptor (RAR) signaling pathway (AID 1159553). Summed up:
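Luminescence from a RARE-driven luciferase reporter in C3RL4 cells served as the read-out, measured after 30 min with detection reagent at room temperature. Compounds in DMSO were applied for 6 hr at 37 C following overnight seeding.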

A short description of experiment [12]: qHTS assay to identify small molecule antagonists of the retinoid-related orphan receptor gamma (ROR-gamma) signaling pathway - cell viability counter screen (AID 1159520). Further: nearly all actives have a fitted effect of over 50% in size. Summed up: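 Tet-on ROR gamma CHO cells (1,000/well) were plated 4 hr, given compounds in DMSO for 2 hr at 37 C, then induced with 1 uM final doxycycline for 16 hr. Viability was read as ATP by CellTiter-Glo luminescence after 30 min.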

Experiment [13] in a line: qHTS assay to identify small molecule antagonists of the vitamin D receptor (VDR) signaling pathway - cell viability counter screen (AID 743225). Further: nearly all actives have a fitted effect of over 50% in size. Further: potency means the concentration at half of the fitted maximal effect. In short, it runs like this: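 Luminescent cell viability (CellTiter-Glo) in VDR-bla HEK 293T cells after 16 h compound exposure at 37C in the presence of 3 nM final 1-alpha,25-dihydroxy vitamin D3.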
Experiment [14] deals with Nuclear receptor ROR-gamma (Homo sapiens) (UniProt P51449). Kind of experiment: qHTS assay to identify small molecule antagonists of the retinoid-related orphan receptor gamma (ROR-gamma) signaling pathway (AID 1159521; further: nearly all actives have a fitted effect of over 50% in size; further: potency means the concentration at half of the fitted maximal effect). Summed up:
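CHO cells expressing RORγ under a TET-on promoter, luciferase under RORE control. Dox 1 uM final, 16 h; compounds added 2 h prior. Luminescence decrease measured.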

Experiment [15] addresses Retinoic acid receptor RXR-alpha (Homo sapiens) (UniProt P19793). Kind of experiment: qHTS assay to identify small molecule agonists of the RXR signaling pathway (AID 1159527; calls by dose curve; further: nearly all actives have a fitted effect of over 35% in size). Summed up:
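Beta-lactamase reporter assay, agonist format. Engineered HEK 293T line, charcoal-stripped FBS at 2%, overnight (16 hr) exposure, fluorescence at 460 and 530 nm after 405 nm excitation.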

A short description of experiment [16]: qHTS assay to identify small molecule antagonists of the estrogen related receptor (ERR) signaling pathway - cell viability counter screen (AID 1224818). Further: series mostly up to about 46 µM. Summed up:
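Multiplexed counter screen to separate cytotoxic compounds from true ERR modulators. ERR cells received DMSO-dissolved compounds after a 6 h pre-incubation, were exposed 17.5 h at 37 C, then assayed with CellTiter-Fluor fluorescence.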

Experiment [17] can be described thus: qHTS assay to identify small molecule antagonists of the estrogen related receptor (ERR) signaling pathway (AID 1224819). In short, it runs like this: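 Seed ERR cells 2,000/well; rest 6 h at 37 C/5% CO2; pin compounds in DMSO; incubate 18 h at 37 C; add One-Glo; wait 30 min at room temperature; measure luminescence.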
The nature of experiment [18]: qHTS assay to identify small molecule agonists of the estrogen related receptor (ERR) signaling pathway (AID 1224820). In short, it runs like this:
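Quantitative HTS of the LOPAC library used NTP ERR reporter cells treated 18 h at 37 C. Signal is luminescence after One-Glo addition and a 30 min room-temperature incubation.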

Experiment [19] relates to estrogen-related receptor alpha (ERRalpha) with PGC-1alpha coactivator, human. Description: qHTS assay to identify small molecule antagonists of the estrogen related receptor signaling pathway with the pleiotropic PPARgamma coactivator (PGC) (AID 1224821; calls by dose curve). Summed up:
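Quantitative HTS for antagonism: PGC/ERR cells received compounds after 6 h attachment and were incubated 18 h at 37 C, with luminescence (One-Glo) as the endpoint.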

Experiment [20] can be described thus: qHTS assay to identify small molecule antagonists of the estrogen related receptor signaling pathway with the pleiotropic PPARgamma coactivator (PGC) cell viability counter screen (AID 1224822; further: series mostly up to about 46 µM). In short, it runs like this: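 Cells: PGC/ERR, 2,000/well, 1536-well format. Pre-incubation 6 h, 37 C/5% CO2. Compound exposure 17.5 h, 37 C. Detection: CellTiter-Fluor, 30 min, fluorescence.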

Chain of Retinoic acid receptor RXR-alpha (Homo sapiens) (P19793 whole entry, looked up): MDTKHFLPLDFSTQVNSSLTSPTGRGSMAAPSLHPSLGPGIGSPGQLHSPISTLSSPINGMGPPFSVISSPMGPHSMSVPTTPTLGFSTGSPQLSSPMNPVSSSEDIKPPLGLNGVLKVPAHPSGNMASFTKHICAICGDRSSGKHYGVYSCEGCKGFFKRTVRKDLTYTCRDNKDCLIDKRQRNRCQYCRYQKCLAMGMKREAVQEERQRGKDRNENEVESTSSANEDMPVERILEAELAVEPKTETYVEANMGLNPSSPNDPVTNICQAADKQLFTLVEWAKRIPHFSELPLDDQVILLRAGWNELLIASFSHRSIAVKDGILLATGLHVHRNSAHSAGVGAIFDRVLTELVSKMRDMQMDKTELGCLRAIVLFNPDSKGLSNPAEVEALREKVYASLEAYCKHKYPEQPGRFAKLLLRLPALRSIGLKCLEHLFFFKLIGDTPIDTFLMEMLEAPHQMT

Take `CCc1ccc(C(=O)NN(C(=O)c2cc(C)cc(C)c2)C(C)(C)C)cc1`: the Potency result in experiment [1], in [3], in experiment [5], in [6], in [8] and in [9] was “inactive” throughout. In addition, the Potency result in experiment [10] and in [11] was “inactive” in each case. The result in [2], in experiment [4] and in experiment [7] was inactive.
`CCCCCCCCOC(=O)c1ccc(C(=O)OCCCCCCCC)c(C(=O)OCCCCCCCC)c1`: the Potency entry in experiment [1], in experiment [3], in experiment [5], in [12], in experiment [6] and in experiment [8] was “inactive” each time. Further, the Potency entry in experiment [9] and in [11] was “inactive” each time. For the same molecule, the result in experiment [2], in experiment [4] and in [7] was inactive.
As for `CCCCC(O)(Cn1cncn1)c1ccc(Cl)cc1Cl` (stereo unspecified), the Potency in experiment [1] was 48.9 µM (active); in experiment [13], 54.9 µM (active); in experiment [14], 54.4 µM (active); in experiment [8] it was 54.9 µM (active). In addition, the result in experiment [2] and in [4] was inactive. For the same molecule, the Potency result in experiment [3] and in experiment [5] was “inactive” each time.
In the case of `CCOc1nc(F)cc2nc(S(=O)(=O)Nc3c(Cl)cccc3Cl)nn12`, the Potency entry in [1], in experiment [13], in [3], in experiment [5], in experiment [6] and in experiment [8] was “inactive” in each case. In addition, in [9], the Potency result was “inactive”. Also, the outcome in experiment [2], in experiment [4] and in [7] was inactive.
As to `O=[Se]=O`, the Potency result in experiment [1], in [13], in experiment [3], in experiment [5], in experiment [6] and in [15] was “inactive” each time. Also, the Potency entry in experiment [8], in experiment [9], in experiment [10] and in experiment [11] was “inactive” in each case. For the same molecule, the outcome in experiment [2], in experiment [4] and in experiment [7] was inactive.
For `CC(=O)[C@H]1CC[C@H]2[C@@H]3CC[C@H]4C[C@](C)(O)CC[C@]4(C)[C@H]3CC[C@]12C`, the Potency entry in experiment [1], in experiment [13], in [3], in [5], in experiment [12] and in experiment [6] was “inactive” throughout. The Potency entry in [15], in experiment [8], in experiment [9], in [19] and in experiment [20] was “inactive” throughout. The outcome in experiment [2], in [4], in experiment [16], in experiment [17] and in experiment [18] was inactive.
With `Sc1ccccc1Cl`, the Potency result in [1], in experiment [13], in [3], in experiment [12], in experiment [14] and in experiment [6] was “inactive” each time. Further, the Potency result in [15], in experiment [8], in experiment [9], in experiment [10] and in [11] was “inactive” throughout. Besides, the result in experiment [2], in experiment [4] and in experiment [7] was inactive.
On to `CN(N=O)c1ccc([N+](=O)[O-])cc1`, for which the Potency entry in experiment [1], in [3], in experiment [12], in [14], in [6] and in [15] was “inactive” throughout. The Potency result in experiment [8], in experiment [9], in [10] and in [11] was “inactive” each time. Besides, the outcome in [2], in experiment [4] and in [7] was inactive.
In the case of `CCOP(=S)(OCC)SCSCC`, the Potency result in experiment [1], in [13], in experiment [3], in [5], in experiment [12] and in experiment [6] was “inactive” throughout. The Potency result in [8] and in experiment [9] was “inactive” each time. Besides, the outcome in experiment [2], in [4] and in experiment [7] was inactive.
For `C=CCN1CC[C@]23c4c5ccc(O)c4O[C@H]2C(=O)CC[C@@]3(O)[C@H]1C5`, the Potency entry in experiment [1], in experiment [13], in experiment [3], in experiment [12], in experiment [14] and in [6] was “inactive” in each case. The Potency result in experiment [15], in experiment [8], in experiment [9], in [10] and in experiment [11] was “inactive” each time. Besides, the call in experiment [2], in experiment [4] and in experiment [7] was inactive.
